SMN2 splice up – qHTS Assay for Enhancers of SMN2 Splice Variant Expression | HEK293 SMN2-luciferase splicing reporter, luminescence, 30-36 h | Potency, µM (doses to about 46.1 µM), most hits filed as activators | actives 2.8% (n = 210,000) | AID 1458, 2008; also: nearly all actives have a fitted effect of over 55% in size
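HEK293 cells carry an SMN2 […]–luciferase reporter in which exon 7 inclusion puts luciferase in frame. Cells were plated 10-12 h before compound addition, then incubated 30-36 h at 37C. ONE-Glo luminescence was read; sodium butyrate at 4.5 mM final served as control.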
FLuc modulator – qHTS profiling assay for firefly luciferase inhibitor/activator using purifed enzyme and Km concentrations of substrates (counterscreen for miR-21 project); Luciferin 4-monooxygenase (Photinus pyralis), P08659; purified FLuc, Km substrates, luminescence inhibition; Potency, µM (series often up to 57.5 µM), actives largely listed as inhibitors; actives 6.9% (n = 360,000); AID 588342, 2011; also: nearly all actives have a fitted effect of over 55% in size
Target sequence (P08659 whole entry, looked up): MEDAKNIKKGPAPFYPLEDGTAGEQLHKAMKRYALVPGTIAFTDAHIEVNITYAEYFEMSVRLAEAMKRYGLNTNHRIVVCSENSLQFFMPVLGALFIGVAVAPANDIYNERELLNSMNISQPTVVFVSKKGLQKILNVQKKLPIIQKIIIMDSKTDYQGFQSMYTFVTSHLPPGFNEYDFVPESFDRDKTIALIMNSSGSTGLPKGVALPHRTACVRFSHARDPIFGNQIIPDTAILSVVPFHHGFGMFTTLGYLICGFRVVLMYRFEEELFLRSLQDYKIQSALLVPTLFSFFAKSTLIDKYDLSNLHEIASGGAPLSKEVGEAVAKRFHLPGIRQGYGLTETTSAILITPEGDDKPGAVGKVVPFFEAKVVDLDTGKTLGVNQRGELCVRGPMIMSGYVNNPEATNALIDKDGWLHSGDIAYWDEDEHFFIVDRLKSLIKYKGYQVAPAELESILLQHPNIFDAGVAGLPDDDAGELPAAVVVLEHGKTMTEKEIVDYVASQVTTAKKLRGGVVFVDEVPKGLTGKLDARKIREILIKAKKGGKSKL
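Purified P. pyralis luciferase (10nM final) with 10uM D-luciferin and 10uM ATP (Km levels) in 50mM Tris acetate pH 7.5, 10mM Mg acetate, 0.01% Tween-20, 0.05% BSA; qHTS 6-point titration, ~60 µM downward; luminescence read.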
KinaseGlo FLuc – Counterscreen for Luciferase (Kinase-Glo TM) Inhibition; Potency, µM (titrated, usually from 38.3 µM), most hits filed as inhibitors; AID 1379, 2008; actives 0.28% (n = 200,000); Kinase-Glo luciferase, ATP luminescence, 8 min; Luciferin 4-monooxygenase (Photuris pensylvanica), Q27757; also: nearly all actives have a fitted effect of over 60% in size
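Recombinant Kinase-Glo luciferase, 10 uM ATP (linear range), luciferin; imidazole pH 7.2 / KCl / MgCl2 / Tween / BSA buffer; 8 min RT; luminescence.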
NPC1 promoter act – qHTS Assay for NPC1 Promoter Activators. Huh7 NPC1 promoter luciferase reporter, 24 h. Potency, µM (series often up to 9.22 µM), most hits filed as activators. actives 2.4% (n = 320,000); also: nearly all actives have a fitted effect of over 60% in size
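NPC1 promoter–luciferase Huh7 cells; 24 h compound; luminescence.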
Rab9 prom act – qHTS Assay for Rab9 Promoter Activators. Huh7 Rab9 promoter-luciferase reporter, luminescence, 24 h. actives 2.8% (n = 320,000). Potency, µM (titrated, usually from 9.22 µM), most hits filed as activators; also: nearly all actives have a fitted effect of over 60% in size
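Promoter activation is measured as luciferase luminescence in Huh7 cells stably transfected with a Rab9 promoter–luciferase construct, following 24 h compound exposure at 37 °C and 10 min reagent incubation at ambient temperature.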
Numbers stand for hits; . = inactive; ? = inconclusive; / = no result given; [ ] = dose if it differs, or a comment. Compounds with a hit are over-represented: about 7.3% of the library has one in this group of screens. Calls follow the shape of the dose curve; as a rule, active = well fitted curve in the direction sought with a large enough effect; inconclusive = small, poorly fitted or top-dose-only effect, or another doubt; inactive = no such curve, though single readings can be large; an effect the other way counts as inactive or inconclusive.

SMILES	SMN2 splice up	FLuc modulator	KinaseGlo FLuc	NPC1 promoter act	Rab9 prom act
COc1ccccc1NC(=O)Nc1nc2ccc(S(N)(=O)=O)cc2s1	/	?	/	?	4µM
COc1ccc(N=Cc2c(O)[nH]c3ccccc23)cc1	13µM	2.7µM	.	1.6µM	1.6µM
C/C(=N\OC(=O)c1cccc(C)c1)c1sc(-c2ccccc2)nc1C	?	.	.	4µM	2.8µM
N#Cc1c(NC(=O)c2cccc(S(=O)(=O)Nc3ccc(C(=O)O)cc3)c2)sc2c1CCCC2	/	19µM	/	.	.
Cc1ccc(C(=O)c2coc3ccc(O)c(Cl)c23)cc1	.	19µM	.	.	.
CC(=O)c1ccc(OCc2cc(C(=O)N(C)CCN3CCOCC3)no2)cc1	/	.	/	.	.
CC(=O)c1cnc(Nc2cccc(Cl)c2Cl)s1	13µM	?	.	.	?
COc1ccc(-c2nc3ccccc3s2)cc1NC(=O)c1ccccc1F	.	.	/	/	/
COc1cccc(N2CCN(C(=O)Cn3cnc4onc(-c5ccc(F)cc5)c4c3=O)CC2)c1	/	.	/	/	/
Cc1ccc(OCc2ccc(C(=O)O)o2)cc1C	/	11µM	/	?	?
CCN(CC)c1ccc2cc(C(=O)Nc3cccnc3N3CCOCC3)c(=O)oc2c1	/	.	/	.	.
COC(=O)c1ccc(C(=O)OC)c(NC2=NS(=O)(=O)c3ccccc32)c1	.	.	.	.	.
O=C(Nc1nc(-c2ccc(Cl)s2)cs1)c1ccccc1	.	26.9µM	.	.	.
CC(C)(C)C(=O)NC(=S)NCCc1ccccc1	.	17µM	.	?	?
Cc1cccc(N2CCN(C(=O)CN3C(=O)NC(C)(C)C3=O)CC2)c1C	/	.	/	.	.
COc1ccc(C(=O)NCCCc2ccccc2)cc1OC	/	.	/	.	.
CCCCC(=O)Nc1ccc(OCc2cc(=O)n3c(C)csc3n2)cc1	.	.	/	/	/
Cn1c(=O)c(-c2cc(Br)ccc2N)nc2ccccc21	.	24µM	.	.	?
Cc1ccc2nc(Cl)c(/C=C/C(=O)c3ccco3)cc2c1	/	.	/	?	3.5µM
CN1/C(=C/c2cc[n+](C)c3ccccc23)C=Cc2ccccc21	.	13µM	?	.	.
COc1ccc(/C=N/NC(=O)c2nc(-c3ccccc3)cc(-c3ccccc3)n2)cc1	.	2.7µM	.	.	.
CCOC(=O)c1[nH]c(C)c(C(=O)Nc2ccccc2F)c1C	5.01µM	?	.	.	.
CCN(CC)[C@@H](C)CN1c2ccccc2Sc2ccccc21	.	/	.	/	/
c1ccc2[nH]c(SCC3CCCCO3)nc2c1 (stereo unspecified)	.	19µM	?	1.8µM	1.4µM
Oc1ccc(/C=N/Nc2nc(-c3ccc(Cl)cc3)cc(C(F)(F)F)n2)cc1	.	27µM	.	.	.
SMILES	SMN2 splice up	FLuc modulator	KinaseGlo FLuc	NPC1 promoter act	Rab9 prom act
O=C(Nc1ccc2c(c1)OCO2)c1ccccn1	/	9.5µM	/	1.8µM	1.4µM
C=CCc1ccc(OCc2ccc(C(=O)OC)o2)c(OC)c1	?	7.6µM	.	?	0.5µM
c1ccc2c(c1)oc1c(Nc3ccc4c(c3)OCCO4)ncnc12	2.8µM	2.4µM	.	?	1.6µM
O=C(c1ccc(Cl)c([N+](=O)[O-])c1)N1CCCc2ccccc21	/	19µM	/	.	.
Cn1ccsc1=NC(=O)c1ccccc1OC(F)F	/	.	/	.	.
O=c1c2ccccc2nc(SCc2nc3ccccc3s2)n1CCCO	14µM	13µM	.	?	2.8µM
CCCCn1c(/C=C/c2ccco2)nc2ccccc21	16µM	13µM	.	.	.
COc1ccc(/C=N/NC(=O)c2nc(-c3ccccc3)cc(-c3ccccc3)n2)cc1O	.	1.5µM	.	.	.
COc1ccc(F)cc1S(=O)(=O)Nc1cccc(-c2ccc(N3CCC(C)CC3)nn2)c1	/	5.4µM	/	/	/
ClCc1cc2ccccc2nc1Cl	.	.	.	.	.
Fc1ccc2nc(C3CCN(Cc4nc(CC5CC5)no4)CC3)[nH]c2c1	/	.	.	.	.
COc1ccc(NC(=O)Cn2c(=O)n(Cc3ccco3)c(=O)c3sc4ccccc4c32)cc1Cl	.	.	/	/	/
Cc1ccc(NC(=O)N/C=C/c2ccccc2)cc1	14µM	2.1µM	.	0.89µM	1.4µM
Cc1cc(NC(=O)c2ccco2)ccc1NC(=O)Cc1cccs1	.	15µM	.	.	.
Cc1c(NC(=O)c2sc3ccccc3c2Cl)cccc1-c1nc2ccccc2o1	.	.	/	/	/
COc1cc(/C=C2/C(=O)N(c3ccc(C(=O)O)cc3)N=C2C)cc(OC)c1O	/	?	/	.	.
Cc1ccc2c(c1)C(c1ccccc1)N(C(=O)c1ccc(OC(C)C)cc1)CC(=O)N2 (stereo unspecified)	.	.	/	/	/
O=C(Nc1ccccn1)c1ccc([N+](=O)[O-])cc1Cl	.	?	.	.	.
CCCCN(CC)CCNC(=O)CCn1cnc2onc(-c3ccc(F)cc3)c2c1=O	/	.	/	/	/
Cc1ccc2c(c1)N(CC(=O)Nc1ccccc1C(F)(F)F)C(=O)c1cccnc1O2	/	.	/	/	/
NS(=O)(=O)c1cc(C(=O)Nc2ccc3c(c2)CCC3)ccc1Cl	/	16.9µM	/	3.55µM	3.98µM
CCCCC(=O)N1CCN(c2nc3ccc(F)cc3s2)CC1	/	6.01µM	/	0.562µM	0.501µM
COc1ccc(-c2cn3cccc(C)c3n2)cc1Br	11µM	2.4µM	.	3.5µM	2.8µM
N#C/C(=C(/O)c1cccc(F)c1)c1nc2ccccc2s1	/	19µM	/	?	?
CCC(=O)Nc1ccc(-c2nnc(SCc3ccc(C(=O)Nc4nccs4)cc3)n2CC)cc1	.	11µM	.	.	/
SMILES	SMN2 splice up	FLuc modulator	KinaseGlo FLuc	NPC1 promoter act	Rab9 prom act
CN(C)c1ccc(/C=C/C=C2/SC(=S)N(c3ccccc3)C2=O)cc1	.	4.78µM	?	?	?
CCc1ccc(OC(=O)c2sc3ncn(Cc4cccc(F)c4)c(=O)c3c2C)cc1	/	.	/	/	/
CCCOc1ccc(C(=O)Nc2ccc(NC(=O)c3ccccc3)c(C)c2)cc1	.	.	/	/	/
Cc1cccc(NC(=O)c2ccc(COc3ccccc3)o2)n1	/	17µM	/	.	.
Cc1ccccc1CCNC(=O)c1ccc(Cn2c(=O)c3cccn3c3cccnc32)cc1	/	.	/	/	/
Cc1ccc(N(C)S(=O)(=O)c2ccc3[nH]cc(C(=O)O)c(=O)c3c2)cc1C	.	.	/	/	/
COC(=O)c1cc(NC(=O)Cn2nc(-c3ccc(C)c(C)c3)ccc2=O)cc(C(=O)OC)c1	/	.	/	/	/
CS(=O)(=O)Nc1ccc(C(=O)Nc2ccc3ccccc3c2)cc1	/	2.39µM	/	?	0.631µM
COc1ccc(S(=O)(=O)Nc2ccc3c(c2)sc(=O)n3C)cc1Cl	/	.	/	/	/
CCOc1ccc(/C=N/OCC(=O)NC(c2ccccc2)c2ccccc2)cc1	.	.	.	.	.
O=C(Nc1ccccc1)Nc1nncs1	.	?	.	.	.
CCc1ccc(/C=C\C(=O)N2CCc3ccccc3C2)cc1	.	7.6µM	.	.	.

From PubChem BioAssay
